# Source: the supplement of paper PMC13380429
# Where a name gives a salt, the structure may show the parent alone.
# Legend:
# [1] = system: Vero E6 infected with SARS-CoV-2; assay: morphology score (similarity to uninfected cells); higher = more like uninfected cells; settings: 24 h
# [2] = system: Vero E6 infected with SARS-CoV-2; assay: SARS-CoV-2 infection rate relative to infected DMSO; higher = more infection, active = 60 or less; settings: 24 h
Structure (SMILES),morphology score [1],SARS-CoV-2 infection rate [2]
Clc1cccc(N2CCNCC2)c1 (10 µM),0.0057,114% (inactive)
CCOC(=O)N1CCC(=C2c3ccc(Cl)cc3CCc3cccnc32)CC1 [loratadine] (10 µM),0.221,90% (inactive)
CCCn1c(=O)c2[nH]cnc2n(-c2ccc(Cl)cc2)c1=O [arofylline] (10 µM),0.178,108% (inactive)
CCOc1ccccc1-n1c(C(C)N2CCN(C(=O)COc3ccc(Cl)cc3)CC2)nc2ccccc2c1=O (configuration not stated) [erastin] (0.833333 µM),-0.0506,86% (inactive)
O=C(c1ccc2nccnc2c1)N1CCCCC1 [ampalex] (10 µM),-0.0456,104% (inactive)
Nc1ncnc2c1ncn2[C@@H]1O[C@@H]2COP(=O)(O)O[C@H]2[C@H]1O [cyclic-AMP] (10 µM),0.255,86.5% (inactive)
CCC1NC(=O)c2cc(S(N)(=O)=O)c(Cl)cc2N1 (configuration not stated) [quinethazone] (10 µM),0.339,88% (inactive)
O=c1c(-n2ccnn2)c[nH]n1-c1cc(N2CCOCC2)ncn1 [molidustat] (10 µM),0.0599,98.5% (inactive)
CC(C)[C@H](CO)Nc1nc(Nc2cc(N)cc(Cl)c2)c2ncn(C(C)C)c2n1 [aminopurvalanol-a] (0.833333 µM),-0.224,108% (inactive)
C[N+](C)(C)CCCCCNCC12CC3CC(CC(C3)C1)C2 (10 µM),-0.0308,112% (inactive)
Nc1nc(CC(=O)Nc2ccc(CCNC[C@H](O)c3ccccc3)cc2)cs1 [mirabegron] (10 µM),-0.0704,102% (inactive)
NS(=O)(=O)c1cc2c(cc1Cl)NCNS2(=O)=O [hydrochlorothiazide] (10 µM),0.0281,110% (inactive)
OC(c1ccc(-c2ccc(CN3CCN(Cc4ccncc4)CC3)cc2)c(F)c1)(C(F)(F)F)C(F)(F)F (10 µM),-0.228,104% (inactive)
CN1C(=O)C(F)=C[C@]2(C)[C@H]3CC[C@]4(C)[C@@H](C(=O)NCc5nc6cccnc6[nH]5)CC[C@H]4[C@@H]3CC[C@@H]12 (10 µM),0.0239,100% (inactive)
CC[C@@H](c1cccc(O)c1)[C@@H](C)CN(C)C [Tapentadol (hydrochloride)] (10 µM),0.0731,108% (inactive)
Cc1ccccc1C(C(=O)NC1CCCCC1)N(C(=O)Cn1ccnc1C)c1cccc(F)c1 (configuration not stated) (10 µM),0.177,108% (inactive)

Structure (SMILES),morphology score [1],SARS-CoV-2 infection rate [2]
CCOC(=O)C1=C(C)NC(=S)NC1c1cccc(O)c1 (configuration not stated) [monastrol] (10 µM),0.0534,93% (inactive)
Cc1ccc(C(C)C)c(O)c1 [thymol] (10 µM),-0.0243,112% (inactive)
COc1cc(OC)cc(C(=O)NNC(=O)Nc2cccc3ccccc23)c1 (10 µM),0.0721,105% (inactive)
O=C(O)c1ccc(CN2CCC(CN[C@@H]3C[C@H]3c3ccccc3)CC2)cc1 (10 µM),0.106,98% (inactive)
NC(=O)C[C@H](N)C(=O)O [L-asparagine] (10 µM),0.14,94% (inactive)
Oc1c(I)cc(I)c2cccnc12 [iodoquinol] (0.833333 µM),0.155,99.5% (inactive)
Cc1ccc(O)c(N=Nc2ccccc2)n1 (10 µM),0.26,81% (inactive)
COc1cccc2c1C(=O)c1c(O)c3c(c(O)c1C2=O)C[C@@](O)(C(=O)CO)C[C@@H]3O[C@H]1C[C@H](N2CCO[C@H](OC)C2)[C@H](O)[C@H](C)O1 [nemorubicin] (0.833333 µM),0.0228,108% (inactive)
O=C(NC1CCC1)c1ccc(C#Cc2cccc(F)c2)nc1 (10 µM),0.0178,99% (inactive)
CCOc1cncc(/C=C/CCNC)c1 (10 µM),-0.0406,108% (inactive)
Clc1cccc(SC2CCNCC2)n1 [anpirtoline] (10 µM),0.0464,106% (inactive)
Cc1sc2c(c1C)C(c1ccc(Cl)cc1)=N[C@@H](CC(N)=O)c1nnc(C)n1-2 (0.833333 µM),-0.0333,104% (inactive)
CC(C)c1ccc(C(=O)N=C(N)N)cc1S(C)(=O)=O [cariporide] (10 µM),0.169,101% (inactive)
CCCCc1nc(Cl)c(CO)n1Cc1ccc(-c2ccccc2-c2nnn[nH]2)cc1 [losartan] (10 µM),0.0837,99.5% (inactive)
O=C(O)C1(C(=O)O)CCC1.[NH2-].[NH2-].[Pt+2] [carboplatin] (10 µM),-0.0106,102% (inactive)
